Test results taken from PubChem BioAssay (NCATS).
Inconclusive results are not listed. Active and inactive are the calls of the source. The call rests on the fitted dose curve; in most records, active means well fitted curve in the direction sought with a large enough effect; inconclusive means small, poorly fitted or top-dose-only effect, or another doubt; inactive means no such curve, though single readings can be large; an effect the other way counts as inactive or inconclusive.

Experiments:
[1] = tested on: Zika virus NS2B-NS3 protease (linked construct); experiment: Primary screen NINDS Rhodamine qHTS for Zika virus inhibitors (AID 1347160); further: nearly all actives have a fitted effect of over 55% in size
Procedure, shortened: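 Kinetic fluorescence (Ex 480 nm, Em 540 nm) over 15 min with 1.5 microM Rhodamine110 peptide and 25 nM linked protease.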

[2] = qHTS to identify inhibitors of the type 1 interferon - major histocompatibility complex class I in skeletal muscle: primary screen against the NCATS Pharmaceutical Collection (AID 1347407);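 further: luminescence of HiBiT knocked into endogenous HLA-B as interferon-induced MHC class I level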
Procedure, shortened: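 Immortalized human myoblasts (C25cl48) with HiBiT knocked into endogenous HLA-B*08:01 were stimulated with 4 ng/ml IFN-beta and treated with compounds (8-point, 1:5, top 46 uM final) for 24 h at 37 C; HiBiT lytic luminescence read.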

[3] = qHTS to identify inhibitors of the type 1 interferon - major histocompatibility complex class I in skeletal muscle: primary screen against the NCATS Mechanism Interrogation Plate v5.0 (MIPE) Libary (AID 1347411); further: nearly all actives have a fitted effect of over 65% in size
Procedure, shortened: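 Luminescence from HiBiT-tagged endogenous HLA-B*08:01 served as the MHC class I read-out. CRISPR-engineered C25cl48 human myoblasts received 4.0 ng/ml IFN-beta plus compound for 24 hrs, with an 11-point, 1:3 series topping at 46 uM final.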

[4] = target: Protein phosphatase 1D (Homo sapiens) (UniProt O15297); experiment: RapidFire Mass Spectrometry qHTS Assay for Modulators of WT P53-Induced Phosphatase 1 (WIP1) (AID 1347424);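 further: amount of dephosphorylated VEPPL-S-QETFS peptide product formed by WIP1; series mostly up to about 63 µM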
Procedure, shortened: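 WIP1 (10 nM final) was preincubated 1 h at room temperature with compounds in Tris-HCl pH 7.5, 30 mM MgCl2, TCEP, EGTA, BSA; 2 uM VEPPL-pS-QETFS phosphopeptide was added for 5 min, quenched with formic acid, and dephosphorylated product quantified by RapidFire MS.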

[5] = Primary qHTS for inhibitors of La Crosse Virus (LACV) - induced cell death in SH-SY5Y cells (AID 1508616);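 further: top concentration of the series differs between compounds; higher means more rescue of cells from virus-induced death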
Procedure, shortened: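 Protection against LACV-induced cell death is scored in SH-SY5Y cells exposed to compounds and virus (0.01 MOI) for 6 days. Data normalized to virus-infected DMSO wells and virus-free DMSO wells.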

[6] = target: Calcium and integrin-binding protein 1 (Homo sapiens) (UniProt Q99828); experiment: Primary qHTS for Identification of Calcium Integrin Binding Protein 1 (CIB1) Competitor (AID 1508620);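 further: GST tagged CIB1 binding a fluorescein labelled alphaIIb integrin peptide tracer; top concentration of the series differs between compounds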
Procedure, shortened: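 Fluorescence polarization competition: CIB1-GST (1 uM final) preincubated with compound 15 min at room temperature, then FITC-labeled alphaIIb peptide (100 nM final) added for another 15 min. Polarization read at Ex 480/Em 540.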

[7] = target: Protein phosphatase 1D (Homo sapiens) (UniProt O15297); experiment: Rhodamine-PBP qHTS Assay for Modulators of WT P53-Induced Phosphatase 1 (WIP1) (AID 1347425)
Procedure, shortened: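 5 nM WIP1 + 10 uM Rh-PBP, 50 mM Tris pH 7.5, 30 mM MgCl2, 1 mM TCEP, 0.1 mM EGTA, BSA; cpds pinned, 1 hr RT; + 10 uM phosphopeptide; fluorescence 1-min reads x 11 min; delta = f1 - f0.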

[8] = target: Lysine-specific demethylase 5B (Homo sapiens) (UniProt Q9UGL1); experiment: Optimization screen for KDM5B Histone Demethylases FDH coupled qHTS against the LOPAC library (AID 1347166)
Procedure, shortened: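 KDM5BDeltaAP (200nM final) preincubated 10 min with compound, then 12.5uM H3K4Me3, 25uM a-ketoglutarate, ascorbate, Fe(II), NAD+ and FDH added; 50mM HEPES pH 7.5, 0.01% Tween-20. NADH fluorescence (340/450 nm) change over 30 min, room temperature.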

[9] = qHTS to identify inhibitors of the type 1 interferon - major histocompatibility complex class I in skeletal muscle: primary screen against the NCATS LOPAC collection (AID 1347405);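 further: lytic HiBiT luminescence reporting HLA-B protein level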
Procedure, shortened: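 Luminescence from HiBiT fused to endogenous HLA-B in CRISPR-engineered human myoblasts served as the read-out. Cells received 4.0 ng/ml IFN-beta plus compound (seven concentrations, 1:4.3 steps, highest 46 uM final) for 24 hrs before lytic detection.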

[10] = qHTS for inhibitors of adenylyl cyclases using a fission yeast platform: a pilot screen against the NCATS LOPAC library (AID 1347410)
Procedure, shortened: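 S. pombe CHP2027 (AC9-GNAS-PDE4D2) carrying a PKA-repressed fbp1-GFP reporter was exposed to LOPAC compounds (final up to 57 µM) for 18 h at 30C in the dark, in EMM with histidine, lysine and uracil; GFP gain-of-signal read by laser scanning cytometry.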

[11] = Validation qHTS assay for inhibitors of Activation Induced Cytidine Deaminase (AID): UDG Counterscreen signal (AID 1347427)
Procedure, shortened: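 Counterscreen read of UDG activity (2 U/mL, 4/3x) in the FRET deamination format with AID (1 uM, 4/3x), DJC20/DJC23 substrates (250 nM, 4x), 4 h at room temperature. NaOH stop, fluorescence at 560 ex/665 em.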

[12] = target: Single-stranded DNA cytosine deaminase (Homo sapiens) (UniProt Q9GZX7); experiment: Validation qHTS assay for inhibitors of Activation Induced Cytidine Deaminase (AID): AID signal (AID 1347429)
Procedure, shortened: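 Fluorescence at 540 nm excitation and 590 nm emission reports ssDNA cytosine deamination by AID, with UDG in the same well. Compound-treated reactions ran 4 hr at room temperature with DJC20/DJC23 substrate, followed by 30 min NaOH treatment.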

[13] = target: Calcium and integrin-binding protein 1 (Homo sapiens) (UniProt Q99828); experiment: Validation qHTS for Identification of Calcium Integrin Binding protein 1 (CIB1) Competitor (AID 1508618)
Procedure, shortened: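 Displacement of FITC-alphaIIb peptide (100 nM) from CIB1-GST (1 uM) is monitored by polarization in quantitative HTS format; buffer carries 5 mM CaCl2 and 125 mM NaCl at pH 7.4, incubations are at room temperature.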

[14] = Confirmatory screen NINDS Rhodamine qHTS for Zika virus inhibitors (AID 1347161); further: potency means the concentration at half of the fitted maximal effect; nearly all actives have a fitted effect of over 60% in size
Procedure, shortened: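 qHTS dose-response: 25 nM linked protease, pH 8.0 Tris/Tween buffer, cpd titration, 15 min RT preinc, 1.5 microM Rhod110 peptide, 15 min reaction (~15% conversion), Ex480/Em540; 4-parameter Hill fit.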

[15] = Vero cells viability qHTS for Zika virus inhibitors (AID 1347167)
Procedure, shortened: (§1)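 Counter-screen for cytotoxicity of hits from NS2B-NS3 protease qHTS. Overnight-attached cells (2.5 x 10^5 cells/mL, DMEM/4% FBS) were dosed in titration, incubated 24 to 48 hours, then assayed by CellTiter Glo.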

[16] = HepG2 cells viability qHTS for Zika virus inhibitors (AID 1347168); further: potency means the concentration at half of the fitted maximal effect
Procedure, shortened: as §1

[17] = Tertiary RLuc qRT-PCR qHTS assay for Zika virus inhibitors (AID 1347169); further: potency means the concentration at half of the fitted maximal effect; nearly all actives have a fitted effect of over 55% in size
Procedure, shortened: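 Vero cells (1,000 per well) plated overnight at 37 degrees C, treated with compound in DMSO, then infected with recombinant ZIKV-RLuc (Cambodian) at MOI 1-2 for 48-72 hrs. Live-cell Renilla luciferase substrate added; luminescence read after 1-1.5 hrs.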

Measured: Potency

Chain of Protein phosphatase 1D (Homo sapiens) (O15297 whole entry, looked up): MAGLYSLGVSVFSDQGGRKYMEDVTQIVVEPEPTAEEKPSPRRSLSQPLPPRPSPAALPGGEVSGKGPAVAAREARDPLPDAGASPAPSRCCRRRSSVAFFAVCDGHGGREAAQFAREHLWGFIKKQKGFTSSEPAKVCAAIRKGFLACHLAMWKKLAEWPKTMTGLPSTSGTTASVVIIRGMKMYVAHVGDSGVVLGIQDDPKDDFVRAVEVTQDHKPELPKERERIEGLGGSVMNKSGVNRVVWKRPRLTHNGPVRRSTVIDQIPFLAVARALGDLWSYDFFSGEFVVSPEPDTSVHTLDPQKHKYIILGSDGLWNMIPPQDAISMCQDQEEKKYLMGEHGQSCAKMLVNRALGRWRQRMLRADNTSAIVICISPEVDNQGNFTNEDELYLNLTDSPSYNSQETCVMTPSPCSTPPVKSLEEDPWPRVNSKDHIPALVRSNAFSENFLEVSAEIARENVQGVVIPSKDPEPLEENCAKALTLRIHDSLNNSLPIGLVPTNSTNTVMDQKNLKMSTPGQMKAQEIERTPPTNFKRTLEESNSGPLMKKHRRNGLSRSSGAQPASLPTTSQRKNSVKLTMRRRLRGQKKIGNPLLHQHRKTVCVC
Chain of Calcium and integrin-binding protein 1 (Homo sapiens) (Q99828 whole entry, looked up): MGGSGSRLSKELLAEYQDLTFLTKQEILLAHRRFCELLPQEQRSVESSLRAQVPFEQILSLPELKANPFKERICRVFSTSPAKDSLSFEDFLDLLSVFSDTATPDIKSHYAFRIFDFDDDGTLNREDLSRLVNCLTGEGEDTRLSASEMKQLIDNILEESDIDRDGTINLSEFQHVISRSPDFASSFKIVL
Chain of Lysine-specific demethylase 5B (Homo sapiens) (Q9UGL1 whole entry, looked up): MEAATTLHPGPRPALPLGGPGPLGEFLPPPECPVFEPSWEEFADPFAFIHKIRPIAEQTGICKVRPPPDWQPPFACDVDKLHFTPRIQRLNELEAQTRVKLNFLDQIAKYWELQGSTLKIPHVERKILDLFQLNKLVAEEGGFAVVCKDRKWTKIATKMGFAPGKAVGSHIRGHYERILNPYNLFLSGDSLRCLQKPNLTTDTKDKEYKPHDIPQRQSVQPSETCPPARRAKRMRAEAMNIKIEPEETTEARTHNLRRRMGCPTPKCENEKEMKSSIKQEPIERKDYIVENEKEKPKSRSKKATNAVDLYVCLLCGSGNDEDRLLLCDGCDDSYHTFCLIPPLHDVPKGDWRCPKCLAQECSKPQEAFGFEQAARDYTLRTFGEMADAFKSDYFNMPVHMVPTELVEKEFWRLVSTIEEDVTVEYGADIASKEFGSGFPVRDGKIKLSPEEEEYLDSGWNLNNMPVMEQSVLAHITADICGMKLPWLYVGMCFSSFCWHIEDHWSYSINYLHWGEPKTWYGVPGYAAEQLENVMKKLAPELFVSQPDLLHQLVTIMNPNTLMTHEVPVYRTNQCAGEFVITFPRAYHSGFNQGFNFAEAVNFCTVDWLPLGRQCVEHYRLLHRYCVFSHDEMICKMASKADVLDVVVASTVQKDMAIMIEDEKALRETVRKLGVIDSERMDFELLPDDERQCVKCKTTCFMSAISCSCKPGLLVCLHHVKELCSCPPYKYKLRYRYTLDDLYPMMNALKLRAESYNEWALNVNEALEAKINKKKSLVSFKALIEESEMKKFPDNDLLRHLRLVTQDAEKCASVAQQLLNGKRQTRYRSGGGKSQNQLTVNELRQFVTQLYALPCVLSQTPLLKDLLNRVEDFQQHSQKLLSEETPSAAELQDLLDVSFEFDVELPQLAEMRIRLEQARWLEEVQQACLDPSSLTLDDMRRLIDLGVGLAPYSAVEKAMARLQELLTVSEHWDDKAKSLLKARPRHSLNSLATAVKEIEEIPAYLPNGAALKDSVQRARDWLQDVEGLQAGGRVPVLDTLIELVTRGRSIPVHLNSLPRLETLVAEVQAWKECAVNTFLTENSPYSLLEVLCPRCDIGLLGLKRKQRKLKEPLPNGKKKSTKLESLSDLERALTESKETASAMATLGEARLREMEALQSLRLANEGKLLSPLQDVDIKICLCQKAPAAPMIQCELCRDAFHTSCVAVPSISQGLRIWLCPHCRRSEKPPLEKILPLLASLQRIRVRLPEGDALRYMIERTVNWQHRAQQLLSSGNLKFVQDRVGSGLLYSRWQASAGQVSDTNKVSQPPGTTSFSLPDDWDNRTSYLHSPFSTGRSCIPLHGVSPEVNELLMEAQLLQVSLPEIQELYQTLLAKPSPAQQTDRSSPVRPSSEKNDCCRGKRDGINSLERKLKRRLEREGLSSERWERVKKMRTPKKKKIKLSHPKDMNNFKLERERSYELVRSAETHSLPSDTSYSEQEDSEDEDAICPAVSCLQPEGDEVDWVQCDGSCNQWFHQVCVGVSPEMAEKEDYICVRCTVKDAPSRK
Chain of Single-stranded DNA cytosine deaminase (Homo sapiens) (Q9GZX7 whole entry, looked up): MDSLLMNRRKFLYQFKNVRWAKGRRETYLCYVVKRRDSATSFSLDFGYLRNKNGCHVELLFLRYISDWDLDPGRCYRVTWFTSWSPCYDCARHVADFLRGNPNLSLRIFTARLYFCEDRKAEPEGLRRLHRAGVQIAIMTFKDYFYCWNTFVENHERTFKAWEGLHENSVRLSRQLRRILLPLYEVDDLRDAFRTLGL

O=C1[C@H](CC[C@H](O)c2ccc(F)cc2)[C@@H](c2ccc(O)cc2)N1c1ccc(F)cc1
inactive: [1] | [2] | [3] | [4] | [5] | [6]

CCCCCCCCCCCCCCCC(=O)O
inactive: [2] | [4] | [7] | [5]

CCOC(=O)[C@H](CCc1ccccc1)N[C@@H](C)C(=O)N1[C@H](C(=O)O)C[C@H]2CCCC[C@@H]21
inactive: [8] | [9] | [10] | [11] | [12] | [5] | [13]

CC(=O)Nc1ccc(OCC(O)CNC(C)C)cc1 (centres undefined)
inactive: [2] | [4] | [7] | [5]

O=c1[nH]c(=O)n([C@H]2C[C@H](O)[C@@H](CO)O2)cc1F
inactive: [2] | [3] | [4] | [7] | [6]

CC1(COc2ccc(CC3SC(=O)NC3=O)cc2)CCCCC1 (centres undefined)
inactive: [15] | [16] | [2] | [5] | [6]
active: [14] 3.11 µM

OC1C(O)C(O)C(O)C(O)C1O (centres undefined)
inactive: [2] | [4] | [7] | [5]

CCCCCCCCCCCCCCC[C@H](O)[C@@H](N)CO
inactive: [2] | [4] | [7] | [5]

C#C[C@]1(O)CC[C@H]2[C@@H]3CCc4cc(OC)ccc4[C@H]3CC[C@@]21C
inactive: [2] | [3] | [4] | [7] | [5] | [6]

CCOC(=O)[C@H](CCc1ccccc1)N[C@@H](C)C(=O)N1[C@H](C(=O)O)C[C@@H]2CCC[C@@H]21
inactive: [2] | [3] | [4] | [7] | [5] | [6]

O[C@@H](c1cc(C(F)(F)F)nc2c(C(F)(F)F)cccc12)[C@H]1CCCCN1
inactive: [15] | [4] | [7] | [5] | [6]
active: [16] 20.8 µM | [17] 9.3 µM
